Screening data (PubChem)
The sample as a whole holds a higher share of hits than the screen did.
Cycloheximide cs – counter-screen hit for Shiga toxin inhibitors, cycloheximide | 300,000 tested, 12% active | cell reporter, cycloheximide protein synthesis inhibition counterscreen | max response, %; in the data active = max response mostly above about 13%, no sharp cut-off; inactive = mostly below about 14%; note: read at 38.3 µM for the half of the compounds with a filed dose
Vaccinia Venus – inhibitors of vaccinia virus (Venus reporter) | Vaccinia virus Venus reporter expression, fluorescence | Potency, µM (doses to about 36.5 µM), usual class: inhibitors | 330,000 tested, 0.46% active | AID 720580; calls by dose curve; tested in A549 cells; note: nearly all actives have a fitted effect of over 30% in size
MARV entry inh – inhibitors of Marburg virus binding or cell entry; 300,000 tested, 1.8% active; Marburg virus pseudotyped entry inhibition, cell reporter; Potency, µM (series often up to 37.8 µM), most hits filed as inhibitors; calls by dose curve; tested in HEK293 cells
Shiga toxin inh – Shiga toxin inhibition; Vero cells, Shiga toxin protein synthesis inhibition reporter; inhibition, % at 38.7 µM; 290,000 tested, 9.2% active; in the data active = inhibition mostly above about 28%, no sharp cut-off; inactive = mostly below about 43%
LASV entry inh – Lassa virus entry inhibition. Lassa virus pseudotype entry inhibition, cell reporter. Potency, µM (top dose mostly 37.9 µM), actives largely listed as inhibitors. 300,000 tested, 1.2% active. AID 540256; calls by dose curve; tested in HEK293 cells; note: nearly all actives have a fitted effect of over 50% in size
VACV mCherry inh – vaccinia inhibition (mCherry reporter). Vaccinia virus mCherry reporter infection, fluorescence. Potency, µM (doses to about 36.5 µM), most hits filed as inhibitors. 310,000 tested, 0.63% active; calls by dose curve; tested in A549 cells; note: nearly all actives have a fitted effect of over 35% in size
Of the large screens only hits and unclear results are named; the others gave an inactive call.

N#Cc1ccccc1NC(=O)Cn1cnc2onc(-c3cccc(F)c3)c2c1=O	none (no result: Cycloheximide cs, MARV entry inh, Shiga toxin inh)
O=C(CN1C(=O)C2(SCC(=O)N2c2cccc(F)c2)c2ccccc21)NCCc1ccccc1 (stereo not drawn)	none (no result: Cycloheximide cs, MARV entry inh, Shiga toxin inh)
Cc1nc(-c2ccc(Cl)cc2)sc1C1(C)CC(c2cccc([N+](=O)[O-])c2)=NO1 (stereo not drawn)	Cycloheximide cs 18 (no result: MARV entry inh, LASV entry inh)
Clc1ccc(-c2cn3cc(Cl)ccc3n2)cc1	Cycloheximide cs 42, Shiga toxin inh 74 (no result: Vaccinia Venus, MARV entry inh, LASV entry inh, VACV mCherry inh)
Brc1ccc(-c2nnc(-c3ccco3)o2)cc1	Cycloheximide cs 47.0, Shiga toxin inh 73.4
FC(F)(F)c1cccc(N2Cc3ccccc3C2)c1	Cycloheximide cs 20, Shiga toxin inh 37
CC(C)(C)c1ccc(Cn2c(=N)n(CC(O)c3ccco3)c3ccccc32)cc1 (stereo not drawn)	Vaccinia Venus inconclusive, MARV entry inh 11µM, VACV mCherry inh inconclusive
CC(C)(C)C(=O)NC(=S)NCCc1ccccc1	Cycloheximide cs 39.4, MARV entry inh inconclusive, Shiga toxin inh 90.5
Cc1ccccc1-c1nc2cc(N)ccc2o1	Cycloheximide cs 55, MARV entry inh inconclusive, Shiga toxin inh 87, LASV entry inh inconclusive, VACV mCherry inh inconclusive
Cn1c2ccccc2c(=O)c2cc(C#Cc3ccccn3)ccc21	Cycloheximide cs 23 (no result: MARV entry inh, LASV entry inh)
COC(=O)C1CCN(C(=O)Cc2ccc(Br)cc2)CC1	Cycloheximide cs 28.2, Shiga toxin inh 66.0, LASV entry inh inconclusive
COc1ccc(S(=O)(=O)Nc2cc(OC)cc3cccnc23)cc1	none (no result: Vaccinia Venus, MARV entry inh, LASV entry inh, VACV mCherry inh)
O=S(=O)(NCc1ccccc1Br)c1cccs1	Cycloheximide cs 11.1, MARV entry inh inconclusive (no result: Vaccinia Venus, VACV mCherry inh)
COc1cc(C=O)ccc1OS(=O)(=O)c1ccccc1[N+](=O)[O-]	Cycloheximide cs 22
COc1ccc(CCNC(=O)c2cc(COc3c(C)cccc3C)on2)c(OC)c1	Cycloheximide cs 77.0, Shiga toxin inh 64.6, LASV entry inh inconclusive
COc1cc(-c2nc3oc4ccccc4c(=O)c3c(=O)n2Cc2ccco2)cc(OC)c1OC	Cycloheximide cs 21.6, MARV entry inh 7.94µM, Shiga toxin inh 40.0, LASV entry inh 6.31µM
Cc1ccc(C(=O)CCC(=O)Nc2ccc(C)cc2C)cc1	none (no result: Cycloheximide cs, MARV entry inh, Shiga toxin inh)
O=C(CSc1nnnn1-c1ccc(F)cc1)c1ccc(O)c(O)c1	Cycloheximide cs 38
C/C(=N/Nc1ncc(Br)cn1)c1ccc([N+](=O)[O-])cc1	none (no result: Vaccinia Venus, MARV entry inh, Shiga toxin inh, LASV entry inh, VACV mCherry inh)
O=C(/C=C/c1ccco1)Nc1cccnc1Cl	Cycloheximide cs 46, Shiga toxin inh 157 (no result: Vaccinia Venus, MARV entry inh, LASV entry inh, VACV mCherry inh)
O=C1/C(=C/c2ccccc2Cl)SC(=S)N1CCC(=O)N1CCCCC1CCO (stereo not drawn)	none (no result: Vaccinia Venus, MARV entry inh, LASV entry inh, VACV mCherry inh)
CCCCN(C)CCNC(=O)c1cc(=O)[nH]c2ccc(S(=O)(=O)N3CCCCCC3)cc12	none (no result: Cycloheximide cs, MARV entry inh, Shiga toxin inh)
O=C(Nc1cccc(Cl)c1)c1ccc(OC(=S)N2CCOCC2)cc1	Cycloheximide cs 39, Shiga toxin inh 103
O=C(Nc1cc2c(=O)n(-c3ccc(Oc4ccccc4)cc3)ccc2oc1=O)c1ccccc1	none
O=C(Cc1ccccc1)N1CCN(Cc2cccc(Br)c2)CC1	VACV mCherry inh inconclusive (no result: MARV entry inh, LASV entry inh)
O=C(/C=C/c1ccco1)Nc1ccccc1N1CCCCC1	Cycloheximide cs 24, Shiga toxin inh 92 (no result: Vaccinia Venus, MARV entry inh, LASV entry inh, VACV mCherry inh)
CCN1C(=O)[C@H]2[C@@H](c3ccc(C)cc3)N3C(=O)N(c4cccc(Br)c4)C(=O)[C@@]3(CC(C)C)[C@H]2C1=O	none (no result: Cycloheximide cs, MARV entry inh, Shiga toxin inh, LASV entry inh)
CN(C)/C=C/C(=O)/C=C/c1ccc(Cl)cc1Cl	Cycloheximide cs 34.1, MARV entry inh inconclusive, Shiga toxin inh 102.2
OC(COc1ccc(OCC(O)CN2CCN(Cc3ccccc3)CC2)cc1)CN1CCN(Cc2ccccc2)CC1 (stereo not drawn)	MARV entry inh inconclusive, LASV entry inh inconclusive (no result: Cycloheximide cs, Shiga toxin inh)
CC(C)(C)c1ccc(C(=O)NNC(=O)CCC(=O)Nc2ccccc2)cc1	Cycloheximide cs 19.3 (no result: Vaccinia Venus, MARV entry inh, LASV entry inh, VACV mCherry inh)
COC(=O)c1cc2sc(Cl)cc2n1Cc1cc(C)ccc1C	none (no result: Cycloheximide cs, Shiga toxin inh, LASV entry inh)
S=C(NCc1ccccc1)Nc1ccc2ccccc2c1	Cycloheximide cs 76, MARV entry inh inconclusive, Shiga toxin inh 102, VACV mCherry inh inconclusive
CCCC(=O)Nc1ccc(C(=O)Nc2cccc(OC)c2)cc1	Cycloheximide cs 47, Shiga toxin inh 68 (no result: Vaccinia Venus, VACV mCherry inh)
CCOc1ccc(NC(=O)Nc2ccc3nsnc3c2)cc1	Cycloheximide cs 33 (no result: Vaccinia Venus, VACV mCherry inh)
C=CC(=O)Nc1ccc(CN2C(=O)N(c3c(Cl)c(OC)cc(OC)c3Cl)Cc3cnc(NCCCCN(CC)CC)nc32)cc1	Vaccinia Venus 3.2µM, VACV mCherry inh inconclusive (no result: Cycloheximide cs, MARV entry inh, Shiga toxin inh, LASV entry inh)
COc1ccc(NC(=O)C2CC(c3ccc(OC)c(OC)c3)=NO2)cc1OC (stereo not drawn)	none (no result: Vaccinia Venus, VACV mCherry inh)
O=C1C2CC=C(Cl)CC2C(=O)N1CN(Cc1ccco1)CN1C(=O)C2CC=C(Cl)CC2C1=O (stereo not drawn)	none (no result: VACV mCherry inh)
O=C(/C=C/c1ccccc1[N+](=O)[O-])c1ccc(F)cc1	none
CC[C@H](C)[C@H](NC(=O)[C@H](Cc1ccccc1)NC(=O)[C@H](C)NC(=O)[C@H](CC(=O)O)NC(=O)[C@H](CCCCN)NC(=O)[C@H](CO)NC(=O)[C@@H]1CCCN1C(=O)[C@@H]1CCC(=O)N1)C(=O)NCC(=O)N[C@@H](CC(C)C)C(=O)N[C@@H](CCSC)C(N)=O	none (no result: Vaccinia Venus, MARV entry inh, LASV entry inh, VACV mCherry inh)
O=C(c1ccco1)N1c2ccccc2Sc2ccccc21	MARV entry inh 22µM, LASV entry inh inconclusive
COc1ccccc1NC(=S)NNC(=O)c1nn(C)c(C)c1Br	Cycloheximide cs 52.3, Shiga toxin inh 108.5
O=C(c1ccc(N2CCC(NCCCn3ncc4ccccc43)CC2)cc1)N1CCOCC1	none (no result: Cycloheximide cs, MARV entry inh, Shiga toxin inh, LASV entry inh)
COc1ccc(-c2nc(-c3cccnc3)no2)cc1OC	Cycloheximide cs 39, MARV entry inh inconclusive, Shiga toxin inh 47
CCN(CC)S(=O)(=O)c1cc(-c2nnc(-c3ccc(Br)cc3)o2)ccc1Br	MARV entry inh inconclusive (no result: VACV mCherry inh)
Cc1cc(N/N=C/c2ccccc2O)nc(-c2ccccc2O)n1	Cycloheximide cs 25, Shiga toxin inh 46
CCCN(CCC)C(=O)Cn1c(=O)n(-c2ccc(C)cc2)c(=O)c2ccc(C(=O)NCc3ccccc3Cl)cc21	none (no result: Cycloheximide cs, Shiga toxin inh)
Cc1ccc(O)c(NC(=O)c2cc(-c3cccs3)on2)c1	Cycloheximide cs 21, MARV entry inh 8.9µM, Shiga toxin inh 79, VACV mCherry inh inconclusive
Cc1cc(Cl)c(S(=O)(=O)N/N=C/c2ccc3c(c2)OCO3)c(Cl)c1	Cycloheximide cs 40.6, Shiga toxin inh 53.5
NC1=C(Br)C(=O)c2ncccc2C1=O	Vaccinia Venus 2.5µM, MARV entry inh 2.5µM, LASV entry inh inconclusive, VACV mCherry inh inconclusive (no result: Cycloheximide cs, Shiga toxin inh)
COc1ccccc1NC(=S)NNC(=O)c1nn(C)cc1Cl	none
Cc1ccc(C(=O)COC(=O)CNC(=O)Cc2ccccc2)cc1	MARV entry inh inconclusive
Cc1cc(N/N=C/c2cccc([N+](=O)[O-])c2)nc(-n2nc(C)cc2C)n1	none
O=C(CCl)Nc1ccc(-c2ccccc2)cc1	MARV entry inh inconclusive, LASV entry inh 10.3µM (no result: Vaccinia Venus, VACV mCherry inh)
